High-throughput results as filed in PubChem BioAssay.
Sampled rows, rich in hits. Any-hit rate of the full collection: about 22%.
CYP2C19 inh = inhibitors of human CYP2C19; P33261; CYP2C19 Supersomes, luciferin-H EGE luminescence, 30 min; inhibition, % at 5 µM; 96,000 compounds, 21% hits;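 active = CYP2C19 inhibition above a set limit at 5 µM in the primary screen, cut at about 50% in these data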;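 note: plate controls were negative control wells for no effect and 2.5 mM tranylcypromine positive control for full effect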
Measles CPE = protection of cells from measles virus. 140,000 compounds, 1.5% hits. protection (pct of control), % at 4 µM. Measles virus-infected cells, CPE protection, absorbance. AID 841; in the data active = protection mostly above about 24%, no sharp cut-off; inactive = mostly below about 26%
CYP2C9 activ = increases human cytochrome P450 2C9 activity; P11712; recombinant CYP2C9, luciferin-H conversion, luminescence; hits give high values; factor 1 = untreated enzyme, 0 = blocked; activation factor at 5 µM; 96,000 compounds, 1.4% hits; AID 1024;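 active = activation factor of 2 or more for CYP2C9 at a 5 µM dose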;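 note: 0 = sulfaphenazole-blocked wells and 1 = vehicle-only wells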
Target sequence (P11712 whole entry, looked up): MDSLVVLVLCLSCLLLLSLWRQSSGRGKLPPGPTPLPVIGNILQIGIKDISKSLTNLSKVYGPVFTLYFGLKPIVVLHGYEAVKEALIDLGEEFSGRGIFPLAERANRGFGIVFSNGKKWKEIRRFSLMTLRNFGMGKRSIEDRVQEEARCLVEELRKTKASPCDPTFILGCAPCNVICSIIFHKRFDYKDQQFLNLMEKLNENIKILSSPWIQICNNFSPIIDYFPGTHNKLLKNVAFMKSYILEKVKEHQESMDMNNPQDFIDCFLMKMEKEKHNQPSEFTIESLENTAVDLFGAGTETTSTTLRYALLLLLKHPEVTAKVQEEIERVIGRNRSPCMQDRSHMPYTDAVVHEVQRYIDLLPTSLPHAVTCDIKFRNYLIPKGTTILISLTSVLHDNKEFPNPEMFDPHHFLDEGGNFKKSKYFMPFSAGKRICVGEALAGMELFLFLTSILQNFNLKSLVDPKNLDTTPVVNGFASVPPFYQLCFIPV
CYP2C9 inh = human CYP2C9 inhibition; 96,000 compounds, 20% hits; inhibition, % at 5 µM; CYP2C9 Supersomes, luciferin-H conversion, luminescence; AID 777; P11712;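 active = blocking of liver enzyme CYP2C9 beyond about 50% at 5 µM, limit read from the data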
CYP2C19 act = activators of human cytochrome P450 2C19. activation factor at 5 µM. P33261. AID 1025. 96,000 tested, under 10 active. recombinant CYP2C19, luciferin-H EGE luminescence; hits give high values; 0 = fully inhibited enzyme, 1 = untreated enzyme;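 active = activation factor of at least 2 at 5 µM in the primary screen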;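 note: 0 = wells with 2.5 mM tranylcypromine and 1 = vehicle-only wells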
An asterisk follows results filed as active.

Results for COc1ccc(C(=O)CSc2nnc(-c3ccccn3)n2Cc2ccco2)cc1 ?
CYP2C19 inh: 29; Measles CPE: 4; CYP2C9 activ: 0.3; CYP2C9 inh: 66*; CYP2C19 act: 0.7

What do the screens show for `CCN(CC)C(=O)CCNS(=O)(=O)c1ccc(C)cc1`?
CYP2C19 inh: 37; Measles CPE: 7; CYP2C9 activ: 1.2; CYP2C9 inh: -22; CYP2C19 act: 0.6

What do the screens show for `Cc1c(C#N)c2ccccc2n1CC(=O)O`?
Measles CPE: 8

Results for Fc1ccccc1-c1nc(NCCCN2CCOCC2)c2ccccc2n1 ?
Measles CPE: 5

What do the screens show for `CCOc1ccc(CSC(=N)N)cc1[N+](=O)[O-]`?
CYP2C19 inh: 9; Measles CPE: 19; CYP2C9 activ: 0.8; CYP2C9 inh: 17; CYP2C19 act: 0.9

Results for CCOC(=O)CNC(=O)CSc1nnc(-c2ccccc2)n1Cc1ccco1 ?
CYP2C19 inh: 30; Measles CPE: 35; CYP2C9 activ: 0.9; CYP2C9 inh: 12; CYP2C19 act: 0.7

How did N#Cc1cccc(N=Cc2c(O)ccc3ccccc23)c1 do in these assays?
Measles CPE: 10

What do the screens show for `COc1ccc(NC(=O)CSc2nnc(C3CC3)n2N)cc1`?
CYP2C19 inh: 6; Measles CPE: 13; CYP2C9 activ: 0.9; CYP2C9 inh: 8; CYP2C19 act: 0.9

What do the screens show for `Cc1cc(N2C(=O)C3C4CC(C(Br)C4Br)C3C2=O)no1` (configuration not stated)?
Measles CPE: 32*

Results for O=C(COc1ccc(F)cc1Br)NCc1ccccn1 ?
CYP2C19 inh: 59*; Measles CPE: 17; CYP2C9 activ: 1; CYP2C9 inh: 2; CYP2C19 act: 0.4

Results for COc1ccc(-c2c(C)n([O-])c(C)c(-c3ccccc3)[n+]2=O)cc1OC ?
CYP2C19 inh: 4; Measles CPE: 89*; CYP2C9 activ: 0.9; CYP2C9 inh: 5; CYP2C19 act: 1

Results for Cc1sc2c(c1C)c(=O)nc1n2Cc2ccccc2-1 ?
CYP2C19 inh: -3; Measles CPE: 3; CYP2C9 activ: 1.3; CYP2C9 inh: -34; CYP2C19 act: 1

What do the screens show for `CCn1ncc(/C=N\NC(=O)c2cc(-c3ccc(C)cc3C)nc3ccccc23)c1C`?
CYP2C19 inh: 90*; Measles CPE: 7; CYP2C9 activ: 0; CYP2C9 inh: 97*; CYP2C19 act: 0.1

Results for Cc1nc2c(C(=O)NCc3ccc4c(c3)OCO4)c[nH]n2c(=O)c1Cl ?
CYP2C19 inh: -12; Measles CPE: 6; CYP2C9 activ: 0.2; CYP2C9 inh: 77*; CYP2C19 act: 1.1

How did CCOc1ccc(OCC)c(NC(=O)C2CCN(S(=O)(=O)c3cnc[nH]3)CC2)c1 do in these assays?
CYP2C19 inh: 37; Measles CPE: 3; CYP2C9 activ: 0.2; CYP2C9 inh: 84*; CYP2C19 act: 0.6

How did Cc1csc2ncc(C(=O)NCCc3ccccc3)c(=O)n12 do in these assays?
CYP2C19 inh: 54*; Measles CPE: 10; CYP2C9 activ: 1.2; CYP2C9 inh: -17; CYP2C19 act: 0.5

How did Cn1c2ccccc2c(=O)c2c(=O)n(-c3ccccc3)c(C3CCCCC3)nc21 do in these assays?
Measles CPE: 14

How did Cc1ccc(C(O)P(=O)(OC2CCCCC2)OC2CCCCC2)cc1 (configuration not stated) do in these assays?
CYP2C19 inh: 89*; Measles CPE: 11; CYP2C9 activ: 0.4; CYP2C9 inh: 62*; CYP2C19 act: 0.1

What do the screens show for `CN(C)S(=O)(=O)c1ccc(S(=O)(=O)Nc2ccc3c(c2)oc2ccccc23)cc1`?
CYP2C19 inh: -18; Measles CPE: 8; CYP2C9 activ: 0.7; CYP2C9 inh: 28; CYP2C19 act: 1.2

How did CCOC(=O)c1cnc(-c2ccccc2)[nH]c1=O do in these assays?
CYP2C19 inh: 11; Measles CPE: 1; CYP2C9 activ: 0.5; CYP2C9 inh: 55*; CYP2C19 act: 0.9

Results for O=C(NCCC1=CCCCC1)C(c1ccccc1)c1ccccc1 ?
CYP2C19 inh: 11; Measles CPE: 18; CYP2C9 activ: 0.8; CYP2C9 inh: 24; CYP2C19 act: 0.9

How did CSc1nnc(-c2sccc2OCc2ccccc2)n1C do in these assays?
CYP2C19 inh: 16; Measles CPE: 7; CYP2C9 activ: 0.7; CYP2C9 inh: 31; CYP2C19 act: 0.8

How did CCN(CC)C(=O)CSc1nc(OC)cc(=O)[nH]1 do in these assays?
Measles CPE: 8

What do the screens show for `CCn1c(SCC(=O)c2ccccc2)nnc1-c1cccs1`?
CYP2C19 inh: 69*; Measles CPE: 20; CYP2C9 activ: 0.8; CYP2C9 inh: 16; CYP2C19 act: 0.3

Results for COc1ccc(Cc2nnc(SCC(=O)N3CCc4ccccc4C3)o2)cc1 ?
CYP2C19 inh: 12; Measles CPE: 10; CYP2C9 activ: 0.8; CYP2C9 inh: 17; CYP2C19 act: 0.9

What do the screens show for `Cc1ccc(S(=O)(=O)Nc2c(C)nn(C)c2C)cc1`?
CYP2C19 inh: 79*; Measles CPE: 3; CYP2C9 activ: 1; CYP2C9 inh: 5; CYP2C19 act: 0.2

Results for Cc1cccc(Cn2c(=O)n(Cc3ccco3)c(=O)c3ccccc32)c1 ?
CYP2C19 inh: 9; Measles CPE: 17; CYP2C9 activ: 0.4; CYP2C9 inh: 62*; CYP2C19 act: 0.9

What do the screens show for `CCOC(=O)C1CN(S(=O)(=O)c2ccc(OC)cc2)c2cc(CC(=O)OC)ccc2O1` (configuration not stated)?
CYP2C19 inh: 93*; Measles CPE: 10; CYP2C9 activ: 0.7; CYP2C9 inh: 30; CYP2C19 act: 0.1

How did CSc1ccc(Cl)c(C(=O)OCC(=O)N2CCOCC2)c1 do in these assays?
CYP2C19 inh: 51*; Measles CPE: 15; CYP2C9 activ: 1.7; CYP2C9 inh: -67; CYP2C19 act: 0.5

What do the screens show for `CC1=C(C(=O)NCCc2ccc(C)cc2)C2(CCC(C)CC2)OC1=O` (configuration not stated)?
Measles CPE: 10

Results for COc1ccc(/C=N/NS(=O)(=O)c2ccc(C)cc2)cc1OC(=O)c1ccc(C)cc1 ?
CYP2C19 inh: 4; Measles CPE: 8; CYP2C9 activ: 0.1; CYP2C9 inh: 88*; CYP2C19 act: 1

How did COc1cc(CCC(=O)Nc2ccc(C)c(S(=O)(=O)N(C)C)c2)cc(OC)c1OC do in these assays?
Measles CPE: 3

How did Cc1ccc(S(=O)(=O)N(CC(=O)N2CCOCC2)C2CCCCC2)cc1 do in these assays?
CYP2C19 inh: -1; Measles CPE: 17*; CYP2C9 activ: 0.9; CYP2C9 inh: 9; CYP2C19 act: 1

Results for CSc1nnc(Cc2sc(-c3ccccc3)nc2-c2ccccc2)o1 ?
CYP2C19 inh: 89*; Measles CPE: 13; CYP2C9 activ: 0; CYP2C9 inh: 100*; CYP2C19 act: 0.1

What do the screens show for `Cc1ccc(-c2nn(-c3ccccc3)cc2/C=N/NC(=O)CSc2nnc(C)n2-c2ccccc2)cc1`?
CYP2C19 inh: 21; Measles CPE: 3; CYP2C9 activ: 0.4; CYP2C9 inh: 56*; CYP2C19 act: 0.8

How did Cc1cnc(NC(=O)C2COc3ccccc3O2)s1 (configuration not stated) do in these assays?
CYP2C19 inh: 67*; Measles CPE: 10; CYP2C9 activ: 0.8; CYP2C9 inh: 18; CYP2C19 act: 0.3

What do the screens show for `Cc1ccc(NC(=S)NN(C)c2cc(C)nc(C)n2)cc1`?
Measles CPE: 14
